According to the supplement of paper PMC10849652:
The full data set covers some 8,800 targets. This sample favours those with a hit. About 0.5% of all pairs of compound and target were hits.

How the values were obtained:
Experiment in all cases: log2 fold change, soluble protein after heating vs DMSO (PISA); higher = thermal stabilisation; K562 lysate, 10 uM; active = over 0.2 and 3.5 SD of the protein, either way, in both replicates (recomputed)
[1] = compound: C1=CC=C(C=C1)[C@H](COC2=CC3=C(C=C2)NC(=O)N3)NC(=O)C4=CC=CN(C4=O)CC5=CC(=C(C=C5)F)F
In short: (§1)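 Soluble protein was defined as the supernatant remaining after 21,000xg for 90 min, following pooling of heated aliquots and adjustment to 0.5% NP-40 at 4°C. Before that, crude K562 extract at 1 mg/mL protein in PBS pH 7.4 with 1 mM MgCl2 was treated with 10 μM compound for 30 min and heated for 3 min across 48°C-58°C. Quantification used TMTpro 16plex LC-MS/MS with channel sums equalised, and values are log-two fold changes in thermal stability relative to solvent controls from duplicates.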

[2] = compound: CC1=C(SC2=C1C(=N[C@H](C3=NN=C(N32)C)CC(=O)N)C4=CC=C(C=C4)Cl)C
In short: as §1

[3] = compound: CC1=C2C(=CC=C1)N=C(N(C2=O)C3=CC=CC=C3C)CN4C=NC5=C(N=CN=C54)N
In short: as §1

[4] = compound: Cc1sc2c(c1C)C(c1ccc(Cl)cc1)=N[C@@H](CC(=O)OC(C)(C)C)c1nnc(C)n1-2
In short: as §1

[5] = compound: c1ccc([C@@H]2C[C@H]2NC2CCNCC2)cc1
In short: as §1

Measured: log2 fold change

XAB2 (UniProt Q9HCS7)
Chain of UniProt Q9HCS7 (Q9HCS7 whole entry, looked up): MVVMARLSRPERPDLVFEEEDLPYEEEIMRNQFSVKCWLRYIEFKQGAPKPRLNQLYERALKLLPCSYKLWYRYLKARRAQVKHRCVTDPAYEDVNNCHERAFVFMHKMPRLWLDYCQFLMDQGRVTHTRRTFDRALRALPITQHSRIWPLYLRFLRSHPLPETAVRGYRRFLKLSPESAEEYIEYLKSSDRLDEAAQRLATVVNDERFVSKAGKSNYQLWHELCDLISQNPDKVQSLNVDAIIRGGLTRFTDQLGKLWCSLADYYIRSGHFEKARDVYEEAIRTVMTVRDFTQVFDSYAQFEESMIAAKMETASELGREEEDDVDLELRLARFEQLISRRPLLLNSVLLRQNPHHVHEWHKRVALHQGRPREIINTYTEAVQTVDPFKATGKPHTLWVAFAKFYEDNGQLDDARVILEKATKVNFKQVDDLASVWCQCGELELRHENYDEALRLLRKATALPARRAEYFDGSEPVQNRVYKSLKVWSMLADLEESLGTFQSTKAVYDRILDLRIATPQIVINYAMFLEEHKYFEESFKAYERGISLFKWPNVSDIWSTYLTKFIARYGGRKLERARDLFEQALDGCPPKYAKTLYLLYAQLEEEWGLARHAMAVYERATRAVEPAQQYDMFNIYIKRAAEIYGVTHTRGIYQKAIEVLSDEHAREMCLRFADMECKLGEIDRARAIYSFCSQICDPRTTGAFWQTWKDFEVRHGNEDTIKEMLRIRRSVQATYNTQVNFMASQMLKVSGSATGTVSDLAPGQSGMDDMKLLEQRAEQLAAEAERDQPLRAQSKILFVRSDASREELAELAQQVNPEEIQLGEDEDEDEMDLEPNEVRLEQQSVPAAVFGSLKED
inactive: [1] -0.009 | [2] 0.05 | [3] 0 | [4] -0.018 | [5] 0.035

WDHD1 (UniProt O75717)
Chain of UniProt O75717 (O75717 whole entry, looked up): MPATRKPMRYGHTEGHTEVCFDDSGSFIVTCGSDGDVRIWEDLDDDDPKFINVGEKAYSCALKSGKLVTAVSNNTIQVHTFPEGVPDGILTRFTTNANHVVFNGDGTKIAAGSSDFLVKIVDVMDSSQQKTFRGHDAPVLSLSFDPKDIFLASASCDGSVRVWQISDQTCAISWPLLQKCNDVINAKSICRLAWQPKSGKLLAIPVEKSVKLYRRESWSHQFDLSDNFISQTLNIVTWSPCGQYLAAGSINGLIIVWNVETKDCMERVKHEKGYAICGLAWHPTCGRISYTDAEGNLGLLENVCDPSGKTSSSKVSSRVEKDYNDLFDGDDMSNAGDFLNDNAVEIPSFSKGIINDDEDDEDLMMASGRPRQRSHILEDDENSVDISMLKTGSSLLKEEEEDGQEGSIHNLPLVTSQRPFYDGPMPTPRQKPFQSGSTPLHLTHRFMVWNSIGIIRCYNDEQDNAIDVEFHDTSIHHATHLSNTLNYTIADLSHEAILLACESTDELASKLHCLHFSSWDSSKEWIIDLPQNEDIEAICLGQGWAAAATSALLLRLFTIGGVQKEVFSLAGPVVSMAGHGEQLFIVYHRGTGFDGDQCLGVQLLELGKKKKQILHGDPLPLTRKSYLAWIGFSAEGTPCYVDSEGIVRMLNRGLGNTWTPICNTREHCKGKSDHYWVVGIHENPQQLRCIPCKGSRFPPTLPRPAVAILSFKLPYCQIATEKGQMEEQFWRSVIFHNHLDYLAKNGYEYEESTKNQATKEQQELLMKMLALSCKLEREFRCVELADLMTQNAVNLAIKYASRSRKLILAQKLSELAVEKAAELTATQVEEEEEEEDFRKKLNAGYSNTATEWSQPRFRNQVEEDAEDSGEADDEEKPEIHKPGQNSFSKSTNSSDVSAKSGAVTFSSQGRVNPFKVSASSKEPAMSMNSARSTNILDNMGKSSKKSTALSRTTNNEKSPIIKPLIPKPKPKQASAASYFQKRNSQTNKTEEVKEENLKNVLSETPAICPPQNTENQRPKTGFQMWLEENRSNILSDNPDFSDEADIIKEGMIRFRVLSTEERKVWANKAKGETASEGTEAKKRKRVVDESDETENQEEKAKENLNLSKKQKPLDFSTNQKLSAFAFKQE
inactive: [1] 0.018 | [2] -0.011 | [3] -0.017 | [4] 0.011 | [5] 0.067

VARS (UniProt P26640)
inactive: [1] -0.022 | [2] 0.013 | [3] 0.013 | [4] 0 | [5] 0.031

VPS37B (UniProt Q9H9H4)
Chain of UniProt Q9H9H4 (Q9H9H4 whole entry, looked up): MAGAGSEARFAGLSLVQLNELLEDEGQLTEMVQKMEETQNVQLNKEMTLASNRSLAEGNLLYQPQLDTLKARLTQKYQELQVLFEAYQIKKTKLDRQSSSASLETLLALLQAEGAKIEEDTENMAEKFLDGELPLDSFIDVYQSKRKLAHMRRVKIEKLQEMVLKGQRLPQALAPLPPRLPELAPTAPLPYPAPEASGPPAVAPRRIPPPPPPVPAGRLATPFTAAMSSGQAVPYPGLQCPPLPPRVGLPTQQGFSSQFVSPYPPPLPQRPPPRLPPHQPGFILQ
inactive: [1] 0.028 | [2] 0.039 | [3] 0.01 | [4] -0.01 | [5] 0.064

USP8 (UniProt P40818)
Chain of UniProt P40818 (P40818 whole entry, looked up): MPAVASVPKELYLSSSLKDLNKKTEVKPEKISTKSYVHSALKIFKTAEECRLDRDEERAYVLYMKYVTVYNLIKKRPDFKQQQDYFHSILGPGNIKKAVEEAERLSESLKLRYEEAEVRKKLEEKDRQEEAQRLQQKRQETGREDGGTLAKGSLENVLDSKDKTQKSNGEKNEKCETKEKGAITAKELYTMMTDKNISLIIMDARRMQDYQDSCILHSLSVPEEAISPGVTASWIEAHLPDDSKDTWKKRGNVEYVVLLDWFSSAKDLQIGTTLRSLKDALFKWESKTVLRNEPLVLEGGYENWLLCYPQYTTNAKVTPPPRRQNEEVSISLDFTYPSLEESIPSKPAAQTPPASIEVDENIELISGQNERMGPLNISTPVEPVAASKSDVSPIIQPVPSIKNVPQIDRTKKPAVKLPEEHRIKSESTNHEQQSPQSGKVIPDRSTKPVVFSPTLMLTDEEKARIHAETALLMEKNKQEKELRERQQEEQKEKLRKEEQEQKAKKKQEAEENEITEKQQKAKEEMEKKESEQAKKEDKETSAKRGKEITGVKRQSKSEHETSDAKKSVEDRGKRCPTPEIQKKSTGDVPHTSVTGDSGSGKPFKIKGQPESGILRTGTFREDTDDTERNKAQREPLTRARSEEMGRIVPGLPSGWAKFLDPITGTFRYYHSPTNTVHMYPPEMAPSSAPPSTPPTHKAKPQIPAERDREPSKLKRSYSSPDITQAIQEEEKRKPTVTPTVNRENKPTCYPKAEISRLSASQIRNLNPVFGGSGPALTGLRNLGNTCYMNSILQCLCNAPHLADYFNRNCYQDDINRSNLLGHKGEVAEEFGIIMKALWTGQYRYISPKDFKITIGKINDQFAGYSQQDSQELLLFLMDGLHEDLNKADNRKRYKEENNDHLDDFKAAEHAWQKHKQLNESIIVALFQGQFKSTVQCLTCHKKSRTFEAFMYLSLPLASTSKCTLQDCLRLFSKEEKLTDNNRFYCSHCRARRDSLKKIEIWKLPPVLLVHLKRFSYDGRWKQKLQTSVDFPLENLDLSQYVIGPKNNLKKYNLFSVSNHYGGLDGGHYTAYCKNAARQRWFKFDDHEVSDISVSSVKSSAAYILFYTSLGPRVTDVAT
inactive: [1] -0.018 | [2] 0.016 | [3] 0.01 | [4] 0.009 | [5] 0.036

URGCP (UniProt Q8TCY9)
Chain of UniProt Q8TCY9 (Q8TCY9 whole entry, looked up): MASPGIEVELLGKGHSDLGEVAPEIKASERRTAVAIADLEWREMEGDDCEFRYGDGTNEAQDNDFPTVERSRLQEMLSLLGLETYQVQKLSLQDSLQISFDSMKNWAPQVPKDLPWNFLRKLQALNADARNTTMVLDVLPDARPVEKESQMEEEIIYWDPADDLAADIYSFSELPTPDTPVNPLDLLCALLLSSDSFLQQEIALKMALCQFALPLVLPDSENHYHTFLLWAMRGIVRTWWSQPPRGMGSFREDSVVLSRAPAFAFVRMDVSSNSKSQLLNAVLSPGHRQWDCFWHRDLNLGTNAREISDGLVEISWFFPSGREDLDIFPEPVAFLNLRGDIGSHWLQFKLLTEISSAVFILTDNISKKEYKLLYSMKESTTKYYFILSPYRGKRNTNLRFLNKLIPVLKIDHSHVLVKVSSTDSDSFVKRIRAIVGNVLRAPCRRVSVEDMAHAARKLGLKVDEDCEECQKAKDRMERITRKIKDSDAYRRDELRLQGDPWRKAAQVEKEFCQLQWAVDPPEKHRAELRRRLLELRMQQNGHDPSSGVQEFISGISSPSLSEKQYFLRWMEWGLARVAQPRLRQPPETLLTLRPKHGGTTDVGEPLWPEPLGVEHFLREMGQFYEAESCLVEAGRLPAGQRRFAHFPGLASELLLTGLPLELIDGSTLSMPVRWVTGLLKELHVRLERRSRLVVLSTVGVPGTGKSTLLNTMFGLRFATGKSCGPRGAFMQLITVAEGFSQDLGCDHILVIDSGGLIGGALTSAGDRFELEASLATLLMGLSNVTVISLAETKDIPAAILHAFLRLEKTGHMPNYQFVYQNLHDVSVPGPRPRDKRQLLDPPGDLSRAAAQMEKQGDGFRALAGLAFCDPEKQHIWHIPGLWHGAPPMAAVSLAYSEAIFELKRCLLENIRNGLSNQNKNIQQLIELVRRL
inactive: [1] 0.003 | [2] 0.036 | [3] 0.044 | [4] 0.047

UXT isoform 2 (UniProt Q9UBK9)
Chain of UniProt Q9UBK9 (Q9UBK9 whole entry, looked up): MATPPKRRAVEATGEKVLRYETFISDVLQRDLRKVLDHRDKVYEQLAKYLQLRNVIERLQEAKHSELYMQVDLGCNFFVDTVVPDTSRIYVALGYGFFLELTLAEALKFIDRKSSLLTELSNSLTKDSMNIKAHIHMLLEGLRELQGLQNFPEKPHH
inactive: [1] 0.033 | [2] 0.026 | [3] 0.008 | [4] -0.053 | [5] -0.071

YTHDF3 (UniProt Q7Z739)
inactive: [1] -0.111 | [2] 0.021 | [3] 0.063 | [4] -0.01 | [5] -0.018

UNKL (UniProt E9PDK2)
inactive: [1] -0.025 | [2] 0.09 | [3] 0.249 | [4] 0.022

VASP (UniProt P50552)
Chain of UniProt P50552 (P50552 whole entry, looked up): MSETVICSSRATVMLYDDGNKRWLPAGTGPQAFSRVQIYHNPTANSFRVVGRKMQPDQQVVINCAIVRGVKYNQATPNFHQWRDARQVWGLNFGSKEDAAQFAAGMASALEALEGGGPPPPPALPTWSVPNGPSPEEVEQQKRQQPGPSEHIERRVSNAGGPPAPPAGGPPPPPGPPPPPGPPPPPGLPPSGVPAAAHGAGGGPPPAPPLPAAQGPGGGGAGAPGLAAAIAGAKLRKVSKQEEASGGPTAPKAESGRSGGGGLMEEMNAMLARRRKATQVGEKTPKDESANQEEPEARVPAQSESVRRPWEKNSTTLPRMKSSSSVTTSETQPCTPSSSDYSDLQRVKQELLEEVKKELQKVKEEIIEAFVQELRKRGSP
inactive: [1] -0.005 | [2] 0.006 | [3] 0.008 | [4] -0.052 | [5] 0.017
